Source: PubChem
ANO1 activ: activators or potentiators of mouse TMEM16A chloride channel; 0.3% of 340,000 active; AID 623877; HEK293 TMEM16A/YFP-H148Q/I152L, iodide quench fluorescence; stronger effect = lower value; B-score at 10 µM; Q8BHY3;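 active means fluorescence-ratio B-score plate-corrected deviation score at least 3 library SD below zero, with starting fluorescence score within 5 deviations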;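 further: channel opened by trigger with iodide after compound preincubation; score built on the fluorescence ratio of max minus min over baseline; more negative score means more quench and so TMEM16A activation or potentiation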
FID counter: counter-screen for HCV NS3 helicase inhibitors: DNA intercalator displacement | 0.17% of 290,000 active | AID 1845 | DNA fluorescent intercalator displacement, fluorescence | inhibition, % at 7.9 µM; in the data active means inhibition above about 37%;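 further: higher means more ethidium bromide displaced from hairpin DNA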
PP5 primary: blocks human protein phosphatase 5 activity; P53041; purified PP5c, OMFP substrate fluorescence; inhibition, % at 6.7 µM; 0.18% of 320,000 active; AID 1987;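 active means inhibition above the campaign's mean inhibition across all tested compounds plus 3 SD, cut at about 9.5% in these data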
PP1 inh: blocks human PP1-alpha phosphatase, a PP5 counter-screen; P62136; purified PP1alpha, OMFP fluorescence; inhibition, % at 6.7 µM; 0.9% of 320,000 active; AID 2235;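 active means inhibition above the mean inhibition of all tested compounds plus 3 SD, computed separately for each screening campaign, cut at about 15% in these data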
Target sequence (P62136 whole entry, looked up): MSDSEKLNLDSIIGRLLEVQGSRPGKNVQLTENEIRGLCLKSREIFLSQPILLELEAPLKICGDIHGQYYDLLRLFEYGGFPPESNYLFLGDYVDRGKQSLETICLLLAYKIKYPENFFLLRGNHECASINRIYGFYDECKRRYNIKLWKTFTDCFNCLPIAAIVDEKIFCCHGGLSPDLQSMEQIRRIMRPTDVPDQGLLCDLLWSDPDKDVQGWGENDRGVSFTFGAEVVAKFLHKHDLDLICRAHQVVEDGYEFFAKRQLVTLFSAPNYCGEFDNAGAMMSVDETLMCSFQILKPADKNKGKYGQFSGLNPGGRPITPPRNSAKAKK
PREPL inh: inhibitors of human prolyl oligopeptidase-like enzyme PREPL; Q4J6C6; recombinant PREPL, fluorescence polarization activity-based probe; inhibition, % at 5.96 µM; 0.68% of 320,000 active; AID 2751
ANO1 block: blocks the mouse calcium-activated chloride channel TMEM16A; Q8BHY3; HEK293 TMEM16A/YFP iodide influx fluorescence, ionomycin; normalized B-score (activity score, 25-100; higher = stronger inhibition) at 10 µM; 1.2% of 310,000 active; AID 588511;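 active means ratio plate-corrected score three or more library SD toward inhibition, starting fluorescence score within five deviations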;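 further: score derived from kinetic fluorescence span divided by baseline fluorescence per well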
PREPL inh cf: human PREPL inhibition, confirmation; shares compounds with PREPL inh; recombinant PREPL, fluorescence polarization activity probe; inhibition, % at 5.96 µM; 67% of 2,000 active; AID 2803
Large screens that a line does not name were inactive (follow-up assays come after a bar, where shown). Only some compounds are listed: those with a hit (about 2.7% of all), similar ones and a draw of the others. Unless noted, no stated cut-off is given here; in the data, active means inhibition above about 43%; inactive means the rest.

COc1ccccc1N1CCN(C(=O)COc2ccc(Cl)cc2Br)CC1	none
CN(C)C=Nc1ncc2c3ccccc3n(CCN(C)C)c2c1C#N	none
COc1ccc(NC(=O)NNC(=O)COc2ccc3cc(Br)ccc3c2)cc1	none (no result: PP5 primary, PP1 inh, PREPL inh)
Cc1ccc(C)c(S(=O)(=O)N2CCN(C(=O)CCCc3c[nH]c4ccccc34)CC2)c1	PREPL inh 47 (no result: FID counter) | PREPL inh cf inactive
CC(=O)N1CCN(c2ccc(NCc3ccc(F)cc3)cc2)CC1	PREPL inh 67 | PREPL inh cf inactive
Cc1ccc(Sc2nc([N+](=O)[O-])nn2C)cc1	none
O=C(O)c1ccccc1NS(=O)(=O)c1ccc(NN=Cc2ccccc2F)c([N+](=O)[O-])c1	PREPL inh 55 (no result: FID counter, PP5 primary, PP1 inh, ANO1 block) | PREPL inh cf 56
COc1cccc(CNC(=O)Cn2nc(C)c([N+](=O)[O-])c2C)c1	none
CCCCC(CC)C(=O)Nc1cc(C(=O)NCCC)ccc1N1CCC2(CC1)CC(c1ccccc1)=NO2 (stereo not drawn)	PREPL inh 50 | PREPL inh cf 55
CC(C)(C)c1ccc(C(=O)NCCC(=O)NNC(=O)COc2ccccc2F)cc1	none (no result: FID counter, PP5 primary, PP1 inh, ANO1 block)
CCCCN1C(=N)N([C@@H](CCC)CN2CCC[C@H]2CN2C(N)=NC[C@@H]2Cc2ccccc2)C[C@H]1Cc1ccccc1	PREPL inh 45 (no result: FID counter, PP5 primary, PP1 inh, ANO1 block) | PREPL inh cf 45
CC(=O)N1CCN(c2ccc(NCc3cccc(C)c3)cc2)CC1	PREPL inh 59 (no result: FID counter, ANO1 block) | PREPL inh cf inactive
CCCCNC(=O)C1c2ccccc2Oc2ccccc21	none
O=C(c1cc(=O)[nH]c2ccccc12)N(Cc1nnc(-c2ccccc2Cl)o1)C1CC1	none (no result: FID counter)
Cc1ccc(CNC(=O)c2ccccc2NS(C)(=O)=O)cc1	none
CC(C)Cc1nc2sc3c(c2c(=O)n1N)CC(C)(C)OC3	none
C=CCOc1ccc(C=Nc2ccc(C)c(Cl)c2)c(O)c1	none
COc1ccc(C=NNc2ccc(S(=O)(=O)Nc3ccccc3C(=O)O)cc2[N+](=O)[O-])c(OC)c1	PREPL inh 51 (no result: FID counter, PP5 primary, PP1 inh, ANO1 block) | PREPL inh cf 49
CC(C)[C@H](CN1CCC[C@H]1CN1C(N)=NC[C@H]1C(C)C)N1C[C@@H](Cc2ccccc2)N(CCCC2CCCC2)C1=N	PREPL inh 61 (no result: ANO1 activ, FID counter, PP5 primary, PP1 inh, ANO1 block) | PREPL inh cf 59
CCOc1ccc(OCC)c(NC(=O)CN2CCN(c3cc(C)ccc3C)CC2)c1	PREPL inh 50 | PREPL inh cf inactive
O=C(O)c1ccc(S(=O)(=O)Cc2ccccc2)cc1	none
O=C(CCc1ccncc1)NC1CCCc2c1cnn2-c1cc(F)cc(F)c1 (stereo not drawn)	none
CCN(Cc1ccccc1)C(=O)CCc1nc(-c2ccc(C)cc2)no1	none
Cn1c(=O)c(NCCc2ccccc2)c2c3c(cccc31)C(=O)c1ccccc1-2	PREPL inh 163 | PREPL inh cf 166
CC(C(=O)Nc1ccc(S(=O)(=O)N2CCCC2)cc1)N1CCCC(C(N)=O)C1 (stereo not drawn)	none (no result: FID counter, PP5 primary, PP1 inh, PREPL inh, ANO1 block)
CNC(=S)N1N=C(c2ccc(OC)cc2)CC1c1ccc(N(C)C)cc1 (stereo not drawn)	PREPL inh 56 | PREPL inh cf 60
CCN1CCN(S(=O)(=O)c2ccc(Cl)c(C(=O)N(C)Cc3cccc(Cl)c3Cl)c2)CC1	PREPL inh 55 (no result: FID counter) | PREPL inh cf inactive
COc1ccc(NC(=O)N(CCN2CCCC2)Cc2cc3cc(OC)c(OC)cc3[nH]c2=O)cc1	PREPL inh 58 | PREPL inh cf inactive
O=c1oc(-c2ccc(O)c(O)c2)cc2cccc(O)c12	PREPL inh 67 (no result: FID counter, PP5 primary, PP1 inh, ANO1 block) | PREPL inh cf inactive
CCC[C@@H](CN1CCC[C@H]1CN1C(N)=NC[C@H]1CC(C)C)N1C[C@@H](Cc2ccccc2)N(CCc2ccc(Cl)c(Cl)c2)C1=N	none (no result: ANO1 activ, FID counter, PP5 primary, PP1 inh, ANO1 block)
O=C(NCc1cccnc1)c1nc(-c2ccc(C(F)(F)F)cc2)no1	none
Cn1c(=O)c(NCCO)c2c3c(cccc31)C(=O)c1ccccc1-2	PREPL inh 90 | PREPL inh cf 103
O=C(N/N=C/c1cn(CCOc2ccccc2)c2ccccc12)c1ccncc1	PREPL inh 54 | PREPL inh cf inactive
COc1cc(N=Nc2cccc(S(N)(=O)=O)c2)c2ccccc2c1N	PREPL inh 61 | PREPL inh cf 59
CCOc1ccc(C(=O)NCc2ccccn2)cc1	none
COc1ccc(NC(=O)CSCC(=O)N2CCN(c3cccc(C(F)(F)F)c3)CC2)cc1	none (no result: FID counter, ANO1 block)
Cc1cc2c(cc1S(=O)(=O)NCCc1ccc(Cl)cc1)OCC(=O)N2	none
COc1cc(CNc2ccc(N3CCN(C(C)=O)CC3)cc2)ccc1OCc1ccc(F)cc1	PREPL inh 45 | PREPL inh cf inactive
COc1ccc(Cl)c(N2CCN(CCCNC(=O)Nc3ccc(C)cc3)CC2)c1	PREPL inh 47 | PREPL inh cf inactive
CC(C)n1cnc2c(N(C)c3ccccc3)nc(N(CCN(C)C)Cc3ccccc3)nc21	PREPL inh 52 (no result: FID counter) | PREPL inh cf 48
COc1ccc(CNC(=O)Cc2c(C(=O)O)[nH]c3ccccc23)c(OC)c1	PREPL inh 126 | PREPL inh cf inactive
O=C(NC1CCCCC1)C(c1cccnc1)N(C(=O)c1csnn1)c1ccc(F)cc1 (stereo not drawn)	none
CCc1ccc(CNc2ccc3c(c2)ncn3C(C)(C)C)cc1	PREPL inh 48 | PREPL inh cf 50
O=c1cc(-c2ccc(O)c(O)c2)oc2c1ccc1ccccc12	PREPL inh 52 (no result: FID counter, ANO1 block) | PREPL inh cf inactive
CN(C)c1ccc(C(CNS(=O)(=O)c2ccc3ccccc3c2)c2c[nH]c3ccccc23)cc1 (stereo not drawn)	none
Cc1cc(/C=C2\SC(=Nc3ccc(F)cc3)NC2=O)c(C)n1-c1ccc(S(N)(=O)=O)cc1	PREPL inh 54 | PREPL inh cf 53
CC1(c2ccccc2Br)NC(=O)N(CC(=O)N2CCc3ccccc3C2)C1=O (stereo not drawn)	none (no result: FID counter, PP5 primary, PP1 inh, ANO1 block)
NNC(=O)c1oc2nc(-c3ccco3)cc(-c3ccco3)c2c1N	PREPL inh 47 | PREPL inh cf 57
Cc1ccc(C2CC(c3ccccc3C)n3nc(N)nc3N2)cc1 (stereo not drawn)	PREPL inh 47 | PREPL inh cf 48
Cc1nc2nc(C)n(CCN3CCOCC3)c(=O)c2c(-c2cccc([N+](=O)[O-])c2)c1C(=O)CCCCCCCCCCN1CCC(c2ccccc2)(c2ccccc2)CC1	none (no result: FID counter, PP5 primary, PP1 inh, PREPL inh, ANO1 block)
Nc1nc(COC(=O)C2CCN(C(=O)c3ccc(Cl)cc3)CC2)nc(Nc2ccccc2)n1	none (no result: FID counter, ANO1 block)
CCN1CCc2c(sc(NC(=O)Nc3ccc(Cl)c(Cl)c3)c2C(N)=O)C1	PREPL inh 70 | PREPL inh cf 54
